Results on 44 sequences are retold here after paper PMC10726135, “HNF4α isoforms regulate the circadian balance between carbohydrate and lipid metabolism in the liver”.

In all, about 18,000 sequences were measured (“log2 normalized intensity”: median about 0.36, highest 2% from about 7.3 on). Only a selection was taken, and the highest values are over-represented in it overall.

The target of the assay is T1, HNF4alpha8 (COS-7 nuclear extract) (Homo sapiens, UniProt P41235-5 1-452).
T1 sequence: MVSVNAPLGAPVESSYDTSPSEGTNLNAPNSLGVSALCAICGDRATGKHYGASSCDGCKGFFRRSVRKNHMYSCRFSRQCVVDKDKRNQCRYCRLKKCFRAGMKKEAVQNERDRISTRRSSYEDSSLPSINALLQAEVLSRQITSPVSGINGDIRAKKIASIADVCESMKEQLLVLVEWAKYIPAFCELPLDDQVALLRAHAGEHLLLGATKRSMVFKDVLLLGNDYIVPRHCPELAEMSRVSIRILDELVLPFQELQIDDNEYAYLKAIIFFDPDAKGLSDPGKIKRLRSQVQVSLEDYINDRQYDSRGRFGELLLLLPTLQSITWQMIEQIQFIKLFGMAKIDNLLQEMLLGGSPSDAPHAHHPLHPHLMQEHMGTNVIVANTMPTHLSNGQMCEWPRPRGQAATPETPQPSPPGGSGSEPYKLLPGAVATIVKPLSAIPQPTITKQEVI
Description: protein-binding microarray; COS-7 nuclear extract on double-stranded Agilent 4x180k PBM; binding buffer, salt, pH and temperature not given in the material; high values mean tight binding. The settings on record: chain copies: 2; label: 3' end of strand 1 on the slide; dsDNA, one strand shown. In outline: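 Using CaPO4, COS-7 cells were transiently transfected with a human HNF4α isoform expression vector, and their nuclear extracts were applied to a custom Agilent SurePrint G3 4x180k double-stranded oligonucleotide array (~60 nt; ~44,000 test sequences in quadruplicate). Bound HNF4α was imaged at 2-µm resolution with an Agilent G2565CA scanner. Agilent software supplied the background-corrected, normalized gProcessedSignal that serves as the binding signal.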
Turning to “ACAGAAGAAGGAAAAGGCCTGACCTTTGCCGCCTAGGGAGATTAGAGTATCGGTCGA”, the binding signal was found to be 5.58 log2 normalized intensity.
Consider “CAAGAGTGACCTTTGCTCCAGTTCCCAATAGCCTAGGGAGATTAGAGTATCGGTCGA”, for which the binding signal came out at 6.59 log2 normalized intensity.
Regarding “CCTTCCCTTTCATGTTGAACGTCTTCAGAAGCCTAGGGAGATTAGAGTATCGGTCGA”, the binding signal is 1.35 log2 normalized intensity.
For the sequence “CTCTTAGTATTACCATGTCCTGTGATTAAGGCCTAGGGAGATTAGAGTATCGGTCGA”, the binding signal amounted to 1.16 log2 normalized intensity.
With “GAGTACTTGGACTTTAACCTTTAGATTACTGCCTAGGGAGATTAGAGTATCGGTCGA”, the binding signal came to 7.94 log2 normalized intensity.
Regarding “GTCTGACCAACCTGTCCAAAGGTCATCTGTGCCTAGGGAGATTAGAGTATCGGTCGA”, the binding signal was determined as 7.75 log2 normalized intensity.
Regarding “CCATATCACATTTTAAGGTCTGGCATTCTTGCCTAGGGAGATTAGAGTATCGGTCGA”, the binding signal stood at 1.1 log2 normalized intensity.
Next, “AAGGGTCAATGTGATCAGGTGTGGGCATTAGCCTAGGGAGATTAGAGTATCGGTCGA”: 1.3 log2 normalized intensity; “ATAGCAAAAGTGACCTTTGCTCCAGTTCCCGCCTAGGGAGATTAGAGTATCGGTCGA”: 8.52 log2 normalized intensity; “GTGGACTTTGTCCTGTGGGCTGTAAAAATCGCCTAGGGAGATTAGAGTATCGGTCGA”: 5.73 log2 normalized intensity.
Turning to “AAGATCTGTGAAAGAAAAGTACTTTAGTGTGCCTAGGGAGATTAGAGTATCGGTCGA”, the binding signal was 0.992 log2 normalized intensity.
On to “GGCTAGACTTTAACCCCCTTGTCTTCCTCAGCCTAGGGAGATTAGAGTATCGGTCGA”, for which the binding signal was determined as 4.16 log2 normalized intensity.
As for “CTTCAAGTCAGTCAAAATGAATAGTCCTTTGCCTAGGGAGATTAGAGTATCGGTCGA”, the binding signal stood at 0.855 log2 normalized intensity.
On to “AGGTCATGCATAGAAGTATGTCTGGGATTTGCCTAGGGAGATTAGAGTATCGGTCGA”, for which the binding signal is 0.935 log2 normalized intensity.
For “GGACTTGGGACTTTCGAGTTAATGCTGGAGGCCTAGGGAGATTAGAGTATCGGTCGA”, the binding signal came to 3.2 log2 normalized intensity.
For “CCTCCAGCTACTCACTCTTCCCAAATAGGTGCCTAGGGAGATTAGAGTATCGGTCGA”, the binding signal amounted to -0.273 log2 normalized intensity.
As to “GCAAATGTGTCTTTTTTAGTCAGCATAGTTGCCTAGGGAGATTAGAGTATCGGTCGA”, the binding signal was found to be 1.34 log2 normalized intensity.
As for “GAACAGGTCAAAGGTCAGTTTCTTTAAGACGCCTAGGGAGATTAGAGTATCGGTCGA”, the binding signal was determined as 7.63 log2 normalized intensity.
Under “CCTTTTTGGAATGTGTTTGCATGACTCATAGCCTAGGGAGATTAGAGTATCGGTCGA” stands 1.5 log2 normalized intensity; under “CCCCACCCCCACTGCCTGACCCCAAGTAATGCCTAGGGAGATTAGAGTATCGGTCGA”, 7.09 log2 normalized intensity; under “CCTCCTCTCTGGGTCAAAGGTCATCGCACCGCCTAGGGAGATTAGAGTATCGGTCGA”, 8.5 log2 normalized intensity.
Take “GATTTTCAGGTTCCCCAGTGAGGATGTGTGGCCTAGGGAGATTAGAGTATCGGTCGA”: the binding signal stood at 1.53 log2 normalized intensity.
Turning to “CTGAGAAGATGAAAGACGAAAGGGACTTTGGCCTAGGGAGATTAGAGTATCGGTCGA”, the binding signal came out at 2.82 log2 normalized intensity.
Turning to “AGGAATTCTGATCTTTGACCTCTCCAGGGTGCCTAGGGAGATTAGAGTATCGGTCGA”, the binding signal was found to be 7.01 log2 normalized intensity.
Consider “AGTGCACCTTAATAAGCACATTCCTTTCCCGCCTAGGGAGATTAGAGTATCGGTCGA”, for which the binding signal was -0.98 log2 normalized intensity.
As to “GCACATGGCATGATCCCTGACTCATAGCTCGCCTAGGGAGATTAGAGTATCGGTCGA”, the binding signal came to -0.946 log2 normalized intensity.
Regarding “GAATAATCCCCTCCTGGACTTTGGTCTCATGCCTAGGGAGATTAGAGTATCGGTCGA”, the binding signal was found to be 8 log2 normalized intensity.
Next, “ATTACCAATGAGAAACCTCAAAGGTTAGGGGCCTAGGGAGATTAGAGTATCGGTCGA”: 0.852 log2 normalized intensity.
Under “TTCATCCCCACCCCCACTGCCTGACCCCAAGCCTAGGGAGATTAGAGTATCGGTCGA” stands 7.49 log2 normalized intensity; under “ATCTCATCCTGTGACCAAGAATGTCTAACCGCCTAGGGAGATTAGAGTATCGGTCGA”, -0.428 log2 normalized intensity.
In the case of “AATACGACCTTTGGACAGGGTGACGTCATTGCCTAGGGAGATTAGAGTATCGGTCGA”, the binding signal is 6.84 log2 normalized intensity.
Under “AGCAAACACAAACTATGACCTTTGAAACTTGCCTAGGGAGATTAGAGTATCGGTCGA” stands 7.82 log2 normalized intensity.
In the case of “TACAGGGAGCTATTCTTTAACCAGAGTCTAGCCTAGGGAGATTAGAGTATCGGTCGA”, the binding signal was determined as -0.822 log2 normalized intensity.
As for “TTTTCAACATATACTTTGAACTTGTTTTTTGCCTAGGGAGATTAGAGTATCGGTCGA”, the binding signal was 2.56 log2 normalized intensity.
Consider “TGCCTTTGATCAGGGACCTTTGTTCCTTTAGCCTAGGGAGATTAGAGTATCGGTCGA”, for which the binding signal is 5 log2 normalized intensity.
Turning to “TTATCATTACTTCTCAACTGATATGGCTCTGCCTAGGGAGATTAGAGTATCGGTCGA”, the binding signal came to 0.393 log2 normalized intensity.
In the case of “TAGGGCCTTGCTATGGAGTGGACTTTGGCTGCCTAGGGAGATTAGAGTATCGGTCGA”, the binding signal came to 7.22 log2 normalized intensity.
On to “TTCTCTCTTGGACTCTTGGACTCCCTGAAGGCCTAGGGAGATTAGAGTATCGGTCGA”, for which the binding signal came to 5.73 log2 normalized intensity.
With “GTGAACTTTGCCCTCTCTTTCTGGAACCTAGCCTAGGGAGATTAGAGTATCGGTCGA”, the binding signal was found to be 5.67 log2 normalized intensity.
“GCCTTATTATCTGCTTTTATGACCTTTGACGCCTAGGGAGATTAGAGTATCGGTCGA”: the binding signal came out at 8.05 log2 normalized intensity.
As for “GTAGTGGGGAGGGCATGGACTTTGGAATTAGCCTAGGGAGATTAGAGTATCGGTCGA”, the binding signal came out at 8.06 log2 normalized intensity.
Under “CCCCACTTCCTGACTTGGCCTGAACCAGTTGCCTAGGGAGATTAGAGTATCGGTCGA” stands 0.602 log2 normalized intensity; under “GCTCTCCGTGGACTTTGCCCCCTACAGTTTGCCTAGGGAGATTAGAGTATCGGTCGA”, 10.5 log2 normalized intensity; under “CCCTGAGTAGTTCTTCTGGTTAGTTTTTCAGCCTAGGGAGATTAGAGTATCGGTCGA”, 1.66 log2 normalized intensity.
